Data published in PubChem BioAssay (NCI).
The panel holds about 83,000 compounds, 20% with a hit somewhere; the sample as a whole holds those more often.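 How to read the values: 0–100, growth inhibition (40 = 60% inhibited); 0, no net growth; -100 to 0, cell death (-40 = 40% of starting cells died; -100 = all dead).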 The source made the active and inactive calls. Rule for the calls: active = growth percent below 10; inactive = the rest.

system: SK-MEL-28 melanoma; assay: NCI-60 one-dose screen, 48 h (100 = growth as untreated, 0 = no growth, -100 = all killed); details: 10 µM unless noted

SMILES | growth
CNCc1cccc2c1OCCOCCOCCN(CCN1CCOCC1)S(=O)(=O)c1ccc(cc1)-c1cnc(N)c(n1)C(=O)N2 | 76.3% (inactive)
Cc1cnc(-c2ccc(-c3ccc(NC(=O)Nc4c(F)cc(F)cc4F)cc3F)c3c2C(=O)NC3)[nH]1 | 39.1% (inactive)
Cc1cc(C)c(NC(=O)c2sc3nc4c(cc3c2N)CCCCCC4)c(C)c1 | 75.2% (inactive)
O=C1NN(c2ccccc2)C(c2ccc3c(c2)OCO3)N2CCC[C@@H]12 (some centres not stated) | 111% (inactive)
C=C1C(=O)O[C@H]2[C@H]1CC/C(COC(=O)CCCCCCCCC(=O)OC/C1=C/CC[C@@]3(C)O[C@H]3[C@H]3OC(=O)C(=C)[C@@H]3CC1)=C\CC[C@@]1(C)O[C@@H]21 | -12.8% (active)
COc1ccc(C2N(c3cc(OC)c(OC)c(OC)c3)C(=O)C2(F)F)cc1F (configuration not stated) | 77.2% (inactive)
C=C1C(=O)O[C@H]2[C@H]1CC/C(COC(=O)CCCCCCC(=O)OC/C1=C/CC[C@@]3(C)O[C@H]3[C@H]3OC(=O)C(=C)[C@@H]3CC1)=C\CC[C@@]1(C)O[C@@H]21 | 48.8% (inactive)
O=c1nc(-c2ccccc2)c2cc(-c3ccc(N4CCCC4)nc3)ccc2[nH]1 | 82.3% (inactive)
O=C(Nc1nc(-c2ccccc2)cs1)c1cc(-c2ccc(Br)cc2)nc2ccccc12 | 68.3% (inactive)
COc1ccc2nc3c(n2c1)C(=O)C(=O)c1ccccc1-3 | -83.2% (active)
C=C1C(=O)O[C@H]2[C@H]1CCC(/C=N/c1ncc(Br)cc1N)=C\CC[C@@]1(C)O[C@@H]21 | -25.8% (active)
COC(=O)c1ccc(NC(=O)CSc2nc(-c3ccc(F)cc3)nc3ccccc23)cc1 | 94.7% (inactive)
COc1ccc(C2C(c3ccccc3)C(=O)N2c2cc(OC)c(OC)c(OC)c2)cc1I (configuration not stated) | 60.3% (inactive)
O=[N+]([O-])c1cccc(CN(Cc2cccc([N+](=O)[O-])c2O)c2ccccc2)c1O | 96.7% (inactive)
Nc1c(C(=O)Nc2ccccn2)sc2nc3c(cc12)CCCCCC3 | 51.2% (inactive)
C[C@]12CC[C@@H]3c4ccc(O)cc4CC[C@H]3[C@@H]1C[C@H](O)C2 | 84.3% (inactive)
COCCOCCOCc1n(Cc2ccc3ccccc3c2)c2ccccc2[n+]1Cc1ccc2ccccc2c1 | 16.8% (inactive)
COc1ccc(C(=O)c2cc(F)c(F)c(OC)c2F)cc1OC(=O)CCl | 57.9% (inactive)
Nc1cccc(C(=O)Nc2ccc3c(O)c(N=Nc4ccc(N=Nc5ccc(S(=O)(=O)O)cc5)cc4)c(S(=O)(=O)O)cc3c2)c1 | 107% (inactive)

SMILES | growth
O=C(Nc1ccccc1)NS(=O)(=O)c1c[nH]c(=S)[nH]c1=O | 116% (inactive)
CC(C)CSc1nc(Nc2ccccc2)c(C#N)c(-c2ccc(F)cc2)n1 | 84.5% (inactive)
CC(C)(C#N)c1cc(F)cc(C(=O)Nc2cc(Nc3ncccc3-c3ncnc4nc[nH]c34)ccc2F)c1 | 18.5% (inactive)
COc1c(O)cc2oc3cc(O[C@@H]4OC(C)[C@@H](O)[C@H](O)C4O)c(CC=C(C)C)c(O)c3c(=O)c2c1CC=C(C)C (some centres not stated) | 105% (inactive)
O=C(CCCC(=O)Nc1ccc(-n2nnc3cc(Cl)c(Cl)cc32)cc1)Nc1ccc(-n2nnc3cc(Cl)c(Cl)cc32)cc1 | 57.9% (inactive)
Cn1cc(-c2ccc3c(c2)ncn3-c2ccc(CC(=O)Nc3cc(C(C)(C)C)on3)cc2)cn1 | 48.5% (inactive)
CCC1S/C(=N\N=C(/C)c2ccc[nH]2)N(c2ccccc2)C1=O (configuration not stated) | 110% (inactive)
CC(=O)ON1CCCC(P(=O)(OCOC(=O)C(C)(C)C)OCOC(=O)C(C)(C)C)C1=O (configuration not stated) | -46.9% (active)
Cc1cccc(C)c1Nc1nnc(-c2ccc(F)cc2)o1 | 100% (inactive)
COc1ccc(C2=NN(c3ccc(S(N)(=O)=O)cc3)C(c3ccc(Cl)cc3)C2)c(O)c1 (configuration not stated) | 74.9% (inactive)
CC(=O)Nc1nc2c(c(N)c1C#N)C(c1cccc(Cl)c1)C1=C(CCCC1=O)N2c1sc2c(c1C#N)CCCC2 (configuration not stated) | 82.4% (inactive)
C#Cc1ccccc1NC(=O)c1sc2nc3c(cc2c1N)CCCCCC3 | 91.1% (inactive)
C=C(C)[C@@H]1CC[C@]2(C(=O)N3CCN(C)CC3)CC[C@]3(C)[C@H](CC[C@@H]4[C@@]5(C)C/C(=C/c6ccco6)C(=O)C(C)(C)[C@@H]5CC[C@]43C)[C@@H]12 | 55.7% (inactive)
CCCCC(=O)Nc1c(C(=O)Nc2ccccc2)sc2nc3c(cc12)C(OC(=O)CCCC)CCC3 (configuration not stated) | 110% (inactive)
C#CC[C@@H]1C[C@]2(C)[C@H]3CC[C@@H]4[C@H]5[C@H](C(=C)C)CC[C@]5(C(=O)O)CC[C@@]4(C)[C@]3(C)CC[C@H]2C(C)(C)[C@H]1O | 92% (inactive)
Cc1ccc(-c2nc(C#N)c(S(=O)(=O)N(C)CCO)o2)cc1 | 82% (inactive)
FC(F)(F)c1ccc2c(Nc3cccc(C4CC(c5ccccc5)=NN4c4ccc(Cl)cc4)c3)ccnc2c1 (configuration not stated) | 48.6% (inactive)
COc1ccc2nc(-c3ccc(OC)c(OC)c3)cc(-c3nnc(SCC(=O)Nc4ccc(/C(C)=N\O)cc4)n3-c3ccccc3)c2c1 | 111% (inactive)
